Screens: PubChem, National Center for Advancing Translational Sciences (NCATS)
Hits are enriched below; roughly 11% of the tested compounds scored in any of these assays.
hNpr1 antagonist – human Npr1 receptor antagonism; P16066; HEK293 hNpr1 GloSensor cGMP, ANP-stimulated luminescence; Potency, µM (doses to about 46.3 µM), usual class: inhibitors; 76,000 compounds, 1.6% hits; AID 1347048; calls by dose curve; note: nearly all actives have a fitted effect of over 60% in size
Target sequence (P16066 whole entry, looked up): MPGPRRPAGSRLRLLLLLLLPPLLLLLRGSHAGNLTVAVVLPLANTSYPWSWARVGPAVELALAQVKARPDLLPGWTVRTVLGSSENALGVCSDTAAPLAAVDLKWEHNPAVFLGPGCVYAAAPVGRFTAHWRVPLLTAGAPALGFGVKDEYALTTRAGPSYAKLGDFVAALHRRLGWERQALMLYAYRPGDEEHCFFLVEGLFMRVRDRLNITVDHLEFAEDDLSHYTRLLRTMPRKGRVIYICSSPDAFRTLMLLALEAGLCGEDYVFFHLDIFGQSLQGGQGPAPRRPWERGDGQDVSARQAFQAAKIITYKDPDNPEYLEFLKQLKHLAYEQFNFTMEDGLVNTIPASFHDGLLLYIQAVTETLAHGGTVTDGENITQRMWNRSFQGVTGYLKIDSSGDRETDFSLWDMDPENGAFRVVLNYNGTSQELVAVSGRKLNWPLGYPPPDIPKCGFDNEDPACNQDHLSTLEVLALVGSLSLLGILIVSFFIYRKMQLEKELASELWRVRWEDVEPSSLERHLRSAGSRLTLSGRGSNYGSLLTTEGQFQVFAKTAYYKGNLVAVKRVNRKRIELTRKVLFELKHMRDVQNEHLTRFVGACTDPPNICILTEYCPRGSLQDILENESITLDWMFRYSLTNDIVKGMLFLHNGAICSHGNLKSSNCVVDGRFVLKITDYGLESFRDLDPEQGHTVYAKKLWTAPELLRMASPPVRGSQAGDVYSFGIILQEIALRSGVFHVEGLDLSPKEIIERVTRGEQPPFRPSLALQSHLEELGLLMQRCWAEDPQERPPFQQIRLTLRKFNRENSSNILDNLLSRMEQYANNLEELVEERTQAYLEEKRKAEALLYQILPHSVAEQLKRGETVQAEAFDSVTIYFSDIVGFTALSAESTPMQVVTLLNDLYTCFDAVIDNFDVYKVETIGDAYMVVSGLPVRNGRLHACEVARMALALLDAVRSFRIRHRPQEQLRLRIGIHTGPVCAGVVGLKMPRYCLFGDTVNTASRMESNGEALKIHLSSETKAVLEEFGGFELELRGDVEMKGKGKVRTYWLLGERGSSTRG
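HEK293 cells stably expressing human Npr1 and cGMP GloSensor pGS-40F, loaded 2 h with 2% GloSensor reagent, given compound 30 min at room temperature. Luminescence read before and 20 min after 0.1 nM hNppA.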
Luciferase inh – inhibitors of firefly (Photinus pyralis) luciferase; purified P. pyralis luciferase, luminescence, biochemical; Potency, µM (series often up to 115 µM), hits mostly inhibitors; 76,000 compounds, 2.5% hits; AID 1347043; note: nearly all actives have a fitted effect of over 65% in size
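Purified P. pyralis luciferase (10nM final) in 50mM Tris acetate pH 7.5, 10mM Mg acetate, 0.01% Tween-20, 0.05% BSA with 10uM D-luciferin and 10uM ATP. Compounds titrated qHTS. Luminescence imaged on CCD.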
HEK293 tox – kills HEK 293 cells; 94,000 compounds, 6.6% hits; AID 1345083; HEK 293 viability, ATP luminescence (CellTiter-Glo), 48-72 h; Potency, µM (titrated, usually from 115 µM), most hits filed as inhibitors; note: nearly all actives have a fitted effect of over 60% in size
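Cytotoxicity was scored by loss of ATP-coupled luminescence (CellTiter-Glo) in HEK 293 cells. Compound treatment ran 48 or 72 hr at 37 degree Celsius, 5% CO2, 95% humidity.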
NIH3T3 tox – cytotoxic compounds in NIH 3T3 cells; NIH 3T3 viability, CellTiter-Glo ATP luminescence, 48-72 h; Potency, µM (titrated, usually from 96.7 µM), most hits filed as inhibitors; 94,000 compounds, 4.3% hits; AID 1345082; note: nearly all actives have a fitted effect of over 55% in size
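Cytotoxicity was measured by CellTiter-Glo ATP luminescence after 48 or 72 h compound exposure at 37 °C. Mouse NIH 3T3 fibroblasts were seeded at 400 cells/well and dosed by 23 nL pin transfer.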
Of the large screens only hits and unclear results are named; the others gave an inactive call. Unless noted, calls come from the whole dose curve; as a rule, active = well fitted curve in the direction sought with a large enough effect; inconclusive = small, poorly fitted or top-dose-only effect, or another doubt; inactive = no such curve, though single readings can be large; an effect the other way counts as inactive or inconclusive.

Cc1ccccc1C(=O)N1CCC(n2cc(-c3nc(-c4ccccc4)no3)nn2)C1 (stereo not drawn)	hNpr1 antagonist 7.9µM, Luciferase inh inconclusive, HEK293 tox inconclusive, NIH3T3 tox inconclusive
Cc1cccc(CNC(=O)c2noc(-c3ccc4c(c3)OCO4)n2)c1	Luciferase inh inconclusive, HEK293 tox inconclusive, NIH3T3 tox inconclusive
CC(C)c1cc(C(=O)N2CCn3nc(C(=O)Nc4ccccc4)cc3C2)n[nH]1	hNpr1 antagonist 13µM, Luciferase inh inconclusive, HEK293 tox inconclusive, NIH3T3 tox inconclusive
O=C(Nc1ccc2c(N3CCCC3)ncnc2c1)c1cccc(Br)c1	HEK293 tox inconclusive, NIH3T3 tox inconclusive
COc1ccc(-c2c(C(=O)NC3CCCCC3)nc3sccn23)cc1	HEK293 tox inconclusive (no result: hNpr1 antagonist, Luciferase inh)
Cc1cc(Cn2cc3c4c(cccc42)[C@H](CC(C)C)N[C@H](C(=O)NCc2ccco2)C3)no1	HEK293 tox 40µM, NIH3T3 tox 28µM
CN1Cc2ccc(C(=O)Nc3ccc4cn[nH]c4c3)cc2OCC1=O	Luciferase inh 32µM, NIH3T3 tox inconclusive
CO[C@H]1CN(C2CCN(C(=O)c3cc(C)n(C)n3)CC2)[C@H]1c1cccnc1	none (no result: hNpr1 antagonist, Luciferase inh)
C1CNC(c2nc(CCOCC3CC3)no2)C1 (stereo not drawn)	none
COc1cccc(-c2cc(C3CCN(C(=O)Nc4ccc(F)cc4)CC3)[nH]n2)c1	HEK293 tox inconclusive, NIH3T3 tox inconclusive
CC(C)NC(=O)N1CCC2(CC1)CC(c1cccc(C(F)(F)F)c1)=NO2	HEK293 tox inconclusive (no result: hNpr1 antagonist, Luciferase inh)
COc1ccccc1-c1cccc(CN2CCC(N[S+](=O)([O-])c3ccc(C)cc3)CC2)c1	HEK293 tox 35µM, NIH3T3 tox inconclusive (no result: hNpr1 antagonist, Luciferase inh)
O=C1CC2(CCN(C(=O)C3CCCN3C(=O)c3ccccc3Cl)CC2)Oc2ccccc2N1 (stereo not drawn)	none (no result: hNpr1 antagonist, Luciferase inh)
CCCC(C)NC(=O)c1cc(-c2ccc(C(F)(F)F)cc2)nc2c1cnn2C (stereo not drawn)	NIH3T3 tox inconclusive (no result: hNpr1 antagonist, Luciferase inh)
O=C(Cc1c[nH]c2ncc(-c3ccccc3)cc12)NCCc1ccccc1	hNpr1 antagonist inconclusive, HEK293 tox inconclusive, NIH3T3 tox inconclusive
COc1ccc(C(=O)N2CCc3ccc(C(=O)NCc4cccc(F)c4)cc32)cc1	HEK293 tox 40µM, NIH3T3 tox inconclusive
Cc1nn2c(c1-c1cccnc1N1CCOCC1)N(C(=O)COc1ccccc1)CCC2	NIH3T3 tox 100µM
Cc1ccc(CN2CCN(C(=O)CCC3CCN(C(=O)c4ccccc4)CC3)CC2)cc1	hNpr1 antagonist inconclusive, HEK293 tox inconclusive
CN1CCC(N[C@H]2C[C@@H](Cc3cc(-c4ccccc4)on3)C2(C)C)CC1	HEK293 tox 8.91µM, NIH3T3 tox 8.91µM
COc1cc(CN2CCC(C)(NC(C)=O)CC2)cc(Nc2ccccc2)c1	HEK293 tox inconclusive, NIH3T3 tox inconclusive
O=C(Cc1ccccn1)NC1CCN(C(=O)c2ccc(-c3cncnc3)cc2)CC1	none (no result: hNpr1 antagonist, Luciferase inh)
CCCCNC(=O)C1CCN(C(=O)c2ncn3c2COC(c2ccc(OC)cc2)C3)CC1 (stereo not drawn)	none
Cc1nn2c(c1-c1ccccc1N1CCCC1)N(C(=O)COc1ccccc1)CCC2	HEK293 tox 71µM, NIH3T3 tox inconclusive
CN1CCC(N[C@H]2C[C@@H](Cc3cc(CN(C)Cc4ccccc4)on3)C2(C)C)CC1	HEK293 tox 39.8µM, NIH3T3 tox 28.2µM
Cc1ccsc1-c1nc(C2CC(=O)N(C3CCCCC3)C2)no1 (stereo not drawn)	HEK293 tox 79µM
CCCCOc1ccc(-c2nc(C3CC(=O)N(C4CCCCC4)C3)no2)cc1 (stereo not drawn)	hNpr1 antagonist inconclusive, HEK293 tox 45µM, NIH3T3 tox 32µM
Cc1ccsc1C(=O)N1CCC(n2cc(-c3nc(-c4ccccc4)no3)nn2)CC1	hNpr1 antagonist inconclusive, HEK293 tox 40µM
O=[S+]([O-])(CCC(F)(F)F)N1CCC2(CC1)CC(c1cccc(C(F)(F)F)c1)=NO2	none (no result: hNpr1 antagonist, Luciferase inh)
CNC(=O)c1cc(C2CC2)nc2onc(C3CCCN3C(=O)Cc3ccccn3)c12 (stereo not drawn)	none (no result: hNpr1 antagonist, Luciferase inh)
Cc1ccc(N2CCC(N[C@@H]3CC[C@@H](N)C3)CC2)cc1Cl	HEK293 tox 7.9µM, NIH3T3 tox 10µM
Cc1nc(CC2CCN(C(=O)Nc3ccc4c(c3)OCCO4)CC2)n[nH]1	Luciferase inh 45µM
COc1ccc(-c2ccc3nnc(CNC(=O)c4cccn4C)n3n2)cc1	none
CCCNC(=O)CCc1ccc2c(c1)CN(C(=O)NCC)CCO2	none
CSc1ccccc1-c1nc(C2CCOC2)no1 (stereo not drawn)	NIH3T3 tox inconclusive
